Screening results deposited in PubChem by SRMLSC.
Spn PMK inh: S. pneumoniae PMK inhibitors, primary screen, biochemical, mevalonate pathway, pilot trial included; hit rate 0.49% among 65,000; AID 539, 2006; purified PMK, PK/LDH-coupled NADH absorbance 340 nm; inhibition, % at 10 µM; phosphomevalonate kinase (Streptococcus pneumoniae D39);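 active means top-ranked compounds by inhibition in the single 10 µM screen, taking a fixed number of the strongest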;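 further: 0% = full reaction with DMSO carrier and 100% = background rate without enzyme reaction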
Spn DPM-DC inh: S. pneumoniae DPM-DC inhibitors, primary screen, biochemical, PK/LDH-coupled NADH fluorescence; diphosphomevalonate decarboxylase (Streptococcus pneumoniae D39); purified DPM-DC; calls only at 10 µM; hit rate 0.49% among 65,000; AID 556, 2006;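 active means the 320 compounds with the highest percent inhibition in the single-dose primary screen, excluding strongly autofluorescent ones, cut at about 32% in these data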;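 further: kinetic rate of NADH fluorescence loss reporting ADP formed by the decarboxylase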
A340 absorber: compound light absorbance at 340 nm, profiling panel, artefact control, biochemical, MLSMR library, data from PS, PMK, MK assays; fold change at 10 µM; compound absorbance at 340 nm, fold over control; 65,000 tested, under 10 active;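 active means at 10 µM dose, initial 340 nm absorbance at least 2 fold that of control wells; inactive means change under 2 fold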;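 further: initial absorbance extrapolated from kinetic A340 decline of NADH oxidation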
Spn MK inh: S. pneumoniae MK inhibitors, primary screen, biochemical, PK/LDH-coupled NADH absorbance; purified MK, PK/LDH-coupled NADH absorbance 340 nm; inhibition, % at 10 µM; hit rate 0.48% among 65,000; mevalonate kinase [Streptococcus pneumoniae D39];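 active means ranked among the strongest by inhibition in the single 10 µM screen, a fixed top-ranked set picked for dose follow-up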
Fluor 339 460: intrinsic fluorescence of library compounds, ex339/em460 – biochemical, MLSMR library, data from DPM-DC assay, artefact control, profiling panel; hit rate 5.5% among 65,000; fluorescence fold increase at 10 µM; compound autofluorescence, ex339/em460 nm, NADH buffer; stronger effect = higher value; 1 = no-compound wells, NADH background;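 active means at 10 µM, mean starting fluorescence two-fold or more over control wells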;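 further: signal is the first read of a kinetic run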
NADH enzymes: inhibitors of PK/LDH coupling enzymes, profiling panel, artefact control, biochemical, MLSMR library; IC50, µM (doses to about 10 µM), for inactives: at the top dose inhibition; coupled PK/LDH NADH assays, four targets; hit rate 0.02% among 65,000;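 active means single-dose screening hits from any of four coupled enzyme assays that gave an IC50 when retested across doses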;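 further: the DPM-DC format reads NADH fluorescence rather than 340 nm absorbance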
Numbers without * were called inactive; i = inactive; / = not tested or not shown; + = active, no number; [ ] = remark or other dose. In the library only some 6.8% were active in any assay of this set; here they are far more common.

SMILES	Spn PMK inh	Spn DPM-DC inh	A340 absorber	Spn MK inh	Fluor 339 460	NADH enzymes
C=CCOc1nc(-c2ccncc2)nc2ccccc12	6.0	i	1.04	0.0	1.08	2.0%
c1ccc(-c2nc3nc4ccccc4nc3n2Cc2ccco2)cc1	15.0	i	1.13	16.0	1.5	12.0%
COc1ccc(NC(=O)c2oc3ccccc3c2NC(=O)c2ccco2)cc1	7.0	i	1.03	0.0	1.17	1.0%
CC(Sc1nnnn1-c1ccccc1)C(=O)Nc1ccc(Cl)cn1 (stereo not given)	15.0	i	0.99	0.0	1.02	3.0%
CCOc1cccc2cc(-c3csc(NC(=O)CCC(=O)N4CCN(C)CC4)n3)c(=O)oc12	2.0	i	1.1	0.0	1.94	4.0%
NC(=O)c1ccccc1NS(=O)(=O)Cc1ccccc1	10.0	/	1.05	3.0	2.15*	7.0%
CCCOc1ccc(C2c3c(oc4ccccc4c3=O)C(=O)N2CCCN2CCOCC2)cc1 (stereo not given)	13.0	i	1	6.0	1.07	3.0%
Cc1ccc(CNC(=O)C2CCCCC2C(=O)O)cc1 (stereo not given)	7.0	i	1	1.0	1.06	3.0%
CCCCOCCCNC(=O)c1c(-c2ccccc2)noc1C	12.0	i	1	9.0	1.08	7.0%
Cc1ccc(S(=O)(=O)Cc2cn3cccnc3n2)cc1	8.0	/	1.05	1.0	3.74*	5.0%
COc1ccc(C(=O)C(CO)Oc2ccccc2OC)cc1OC (stereo not given)	9.0	i	1.08	3.0	1.12	4.0%
Cc1ccc2c(c1)N(C(C)C(=O)NCCc1ccccc1)C(=O)CO2 (stereo not given)	7.0	i	0.98	11.0	1.1	6.0%
O=C(c1cc2c(s1)-c1ccccc1OC2)N1CCN(c2ccccn2)CC1	0.0	/	1.11	7.0	2.15*	4.0%
COc1cccc(NC(=O)CN2C(=O)COc3ccc(Cl)cc32)c1	17.0	i	1.03	6.0	0.99	8.0%
O=C1CC(SCCO)C(=O)N1c1ccc(Oc2ccccc2)cc1 (stereo not given)	4.0	i	1	6.0	1.06	6.0%
COc1ccc(-c2cc(C(F)(F)F)nc(SCCC(=O)Nc3cc(C)on3)n2)cc1	8.0	+	1.04	13.0	1.82	21.0%
CSc1ccc(-c2nnn(Cc3ccc(C)cc3)n2)cc1	0.0	i	1.02	11.0	1.05	4.0%
CCOC(=O)c1cn(CC)c2cc(N3CCOCC3)c(F)cc2c1=O	16.0	/	1.03	9.0	2.27*	4.0%
COc1ccc2c(C)c(Cl)c(=O)oc2c1	1.0	/	1.14	6.0	2.2*	4.0%
COc1cc2c(C(=O)NCc3ccccn3)cn(C)c(=O)c2cc1OC	0.0	i	1.02	3.0	1.14	2.0%
O=C(O)CCc1ccc(-c2cccs2)n1CC1CCCO1 (stereo not given)	1.0	i	1.09	5.0	2.98*	12.0%
O=C(c1cccc2ccccc12)N1CCN(CC2CC=CCC2)CC1 (stereo not given)	13.0	i	1.01	33.0	1.04	15.0%
Cc1nn(-c2ccccc2)c(N2CCCC2)c1/C=N/n1cnc2scc(-c3ccccc3)c2c1=O	5.0	i	1.07	0.0	3.49*	2.0%
O=C1CC(c2ccc(F)cc2)Cc2nc(N3CCc4ccccc43)ncc21 (stereo not given)	19.0	/	1.1	7.0	3.82*	13.0%
CCc1nnc2n1N=C(c1ccc(-c3cc(Cl)ccc3Cl)o1)CS2	0.0	i	1.16	4.0	1.01	2.0%
SMILES	Spn PMK inh	Spn DPM-DC inh	A340 absorber	Spn MK inh	Fluor 339 460	NADH enzymes
Cc1cnc(-c2nnc(N(C)C(=O)c3cnccn3)s2)cn1	12.0	i	1.07	4.0	1.3	5.0%
C=C(C)CSc1nc2c(cc1C#N)CCC2	0.0	i	1.04	5.0	1.15	2.0%
O=c1n(CCCN2CCN(c3cccc(Cl)c3)CC2)nc2ccccn12	2.0	/	0.98	8.0	2.37*	3.0%
Nc1c(S(=O)(=O)c2ccccc2)c2nc3ccccc3nc2n1/N=C/c1cccc(O)c1	4.0	/	1.1	10.0	3.72*	7.0%
Cc1ccc(NC2c3ncccc3C(=O)N2c2ccccc2C)cc1C (stereo not given)	23.0	i	1.09	83.0*	1.19	35.0%
COc1cccc(C2C(C(=O)OCc3ccccc3)=C(C)Nc3ncnn32)c1OC (stereo not given)	6.0	i	1.04	6.0	1.09	4.0%
CCOC(=O)c1cn(CC)c2cc(N3CCCCC3)c(F)cc2c1=O	16.0	i	1.1	4.0	1.98	13.0%
CCCCOn1c(C)c(C(=O)OCC)c2c3nonc3ccc21	14.0	i	0.99	0.0	2.57*	2.0%
Cc1cc(C(F)F)n2nc(C(=O)Nc3cccc(C(F)(F)F)c3)nc2n1	7.0	i	1.02	4.0	1.13	4.0%
N#Cc1nc(-c2cccs2)oc1N1CCN(c2ccccc2)CC1	7.0	/	1.04	6.0	3.69*	7.0%
CCc1ccc(S(=O)(=O)NCCc2cn3ccsc3n2)s1	7.0	i	1.03	4.0	0.98	4.0%
COCCCNC(CC(=O)Nc1ccccc1C(=O)OC)C(=O)O (stereo not given)	3.0	i	1.05	15.0	1.1	6.0%
COc1cc(C(=O)N2CCN(Cc3ccccc3C(F)(F)F)CC2)cc(OC)c1OC	0.0	i	1.05	45.0*	1.06	15.0%
CC1(C)CC(c2csc(N)n2)CCO1 (stereo not given)	13.0	i	0.99	7.0	1.09	7.0%
CCn1c(=O)c2cc(C(=O)N3CCOCC3)sc2c2ccccc21	3.0	/	1.12	6.0	2.14*	5.0%
O=c1oc2c(CN3CCCCC3)c(O)ccc2cc1-c1nc2ccccc2[nH]1	4.0	/	1.01	12.0	3.97*	8.0%
O=C(CSc1nnc(COc2ccccc2)n1-c1ccccc1)c1cccs1	25.0*	i	1.01	12.0	1.09	12.0%
CCOc1ccc(NC2=NC(C(=O)NCc3ccccc3)CC(=O)N2)cc1 (stereo not given)	10.0	i	1.03	1.0	1.06	4.0%
O=C(NCCSCc1ccccc1)c1cc(S(=O)(=O)N2CCOCC2)ccc1F	2.0	i	1.06	0.0	1.11	1.0%
Cc1c(C)[n+](=O)c2c(n1[O-])CCCCC2	11.0	i	0.97	9.0	0.98	4.0%
